For some assays here: Measured potencies and affinities stand elsewhere.
How the values were obtained:
Parameters in all cases: scale not given: direction of the effect not stated beside the values
[1] = biological target: Protein translocase subunit SecA (Escherichia coli (strain K12)) (UniProt P10408); experiment: Assay to Identify E. coli SecA ATPase Inhibitors; format: functional; conditions: 30 µM
[2] = biological target: T1, Ubiquitin-activating enzyme e1, putative (Leishmania donovani (strain BPK282A1)) (UniProt E9BSI1); experiment: Leishmania donovani Ubiquitin Activating Enzyme (LdE1); format: functional; conditions: 30 µM
T1 sequence (whole entry): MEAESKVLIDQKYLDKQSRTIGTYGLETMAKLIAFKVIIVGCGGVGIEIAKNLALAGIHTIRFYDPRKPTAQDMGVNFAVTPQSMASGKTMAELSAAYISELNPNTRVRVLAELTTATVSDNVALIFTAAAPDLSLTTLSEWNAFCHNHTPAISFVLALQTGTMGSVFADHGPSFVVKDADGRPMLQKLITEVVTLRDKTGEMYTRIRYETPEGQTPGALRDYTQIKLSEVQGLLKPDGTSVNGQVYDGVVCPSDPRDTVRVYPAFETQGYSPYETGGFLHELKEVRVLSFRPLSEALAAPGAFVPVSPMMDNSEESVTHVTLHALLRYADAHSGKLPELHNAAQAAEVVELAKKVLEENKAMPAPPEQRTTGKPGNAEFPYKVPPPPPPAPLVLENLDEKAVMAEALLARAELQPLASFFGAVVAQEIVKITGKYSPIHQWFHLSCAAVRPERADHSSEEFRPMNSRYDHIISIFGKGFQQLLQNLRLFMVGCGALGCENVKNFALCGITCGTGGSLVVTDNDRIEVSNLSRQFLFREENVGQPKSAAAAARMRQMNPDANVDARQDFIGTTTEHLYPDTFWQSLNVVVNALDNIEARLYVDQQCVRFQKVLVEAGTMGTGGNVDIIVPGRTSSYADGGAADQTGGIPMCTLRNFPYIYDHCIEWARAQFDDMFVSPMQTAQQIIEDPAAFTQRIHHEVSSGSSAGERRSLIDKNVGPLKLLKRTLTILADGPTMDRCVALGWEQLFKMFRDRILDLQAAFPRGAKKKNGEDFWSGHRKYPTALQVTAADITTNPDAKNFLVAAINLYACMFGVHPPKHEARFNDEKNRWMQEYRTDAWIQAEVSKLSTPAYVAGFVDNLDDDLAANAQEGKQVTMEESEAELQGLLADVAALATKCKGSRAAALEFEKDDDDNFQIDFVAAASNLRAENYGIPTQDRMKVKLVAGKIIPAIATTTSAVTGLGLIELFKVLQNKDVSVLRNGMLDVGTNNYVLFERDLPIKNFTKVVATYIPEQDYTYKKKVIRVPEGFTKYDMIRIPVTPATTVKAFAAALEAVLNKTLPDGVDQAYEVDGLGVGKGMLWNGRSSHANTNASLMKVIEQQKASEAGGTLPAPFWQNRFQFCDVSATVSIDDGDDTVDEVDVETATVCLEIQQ

[3] = biological target: Sialic acid-binding Ig-like lectin 9 (Homo sapiens) (UniProt Q9Y336); experiment: Hs-Siglec9 ALPHAscreen SOP 20170721; conditions: 10 µM
Trypanosoma cruzi = experiment: Trypanosoma cruzi phosphomannomutase and mannose-1-phosphate guanylyltransferase assay; format: functional; conditions: 10 µM
[4] = biological target: T2, Arginase-2, mitochondrial (Homo sapiens) (UniProt P78540); experiment: in vitro enzyme assay to detect the production of urea directly proportional to the activity of Arginase II; format: functional; conditions: 33.3 µM; also: in the data most compounds retested in dose-response had high values
T2 sequence (whole entry): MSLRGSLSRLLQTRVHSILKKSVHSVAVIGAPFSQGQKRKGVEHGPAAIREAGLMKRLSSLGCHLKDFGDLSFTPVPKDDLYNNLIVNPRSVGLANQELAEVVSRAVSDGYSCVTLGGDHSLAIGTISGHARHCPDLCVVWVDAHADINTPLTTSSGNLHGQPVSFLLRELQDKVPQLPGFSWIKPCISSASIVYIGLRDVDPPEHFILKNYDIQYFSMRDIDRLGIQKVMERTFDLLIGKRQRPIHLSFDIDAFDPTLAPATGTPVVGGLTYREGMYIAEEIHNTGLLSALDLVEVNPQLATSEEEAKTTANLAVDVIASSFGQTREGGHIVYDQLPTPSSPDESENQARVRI

[5] = biological target: T3, Proteasome subunit beta (Trypanosoma cruzi) (UniProt O96673); experiment: Trypanosoma cruzi proteasome chymotrypsin-like activity (TcProtChymo) assay.; also: in the data most compounds retested in dose-response had high values; format: functional; conditions: 9.37 µM
T3 sequence (whole entry): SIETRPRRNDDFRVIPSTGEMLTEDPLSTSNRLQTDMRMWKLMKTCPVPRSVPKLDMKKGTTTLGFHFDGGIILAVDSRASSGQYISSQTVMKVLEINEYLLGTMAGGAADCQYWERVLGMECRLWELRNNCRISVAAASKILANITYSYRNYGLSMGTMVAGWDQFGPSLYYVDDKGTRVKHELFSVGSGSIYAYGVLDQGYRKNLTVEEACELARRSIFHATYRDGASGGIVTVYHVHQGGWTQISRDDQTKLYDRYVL

Homo sapiens = species on record: Homo sapiens; experiment: To identify inhibition of the IFN signalling (Jak-Stat) pathway via expression of an eGFP reporter gene under the control of an IFN-stimulated response element (ISRE) containing MxA promoter.; format: functional; conditions: 30 µM
[6] = biological target: T4, Tyrosyl-tRNA synthetase, putative (Trypanosoma cruzi (strain CL Brener)) (UniProt Q4DSP6); experiment: Trypanosoma cruzi tyrosyl tRNA synthetase (TcYRS) _High Tyrosine SOP; format: functional; conditions: 30 µM; also: in the data most compounds retested in dose-response had high values
T4 sequence (whole entry): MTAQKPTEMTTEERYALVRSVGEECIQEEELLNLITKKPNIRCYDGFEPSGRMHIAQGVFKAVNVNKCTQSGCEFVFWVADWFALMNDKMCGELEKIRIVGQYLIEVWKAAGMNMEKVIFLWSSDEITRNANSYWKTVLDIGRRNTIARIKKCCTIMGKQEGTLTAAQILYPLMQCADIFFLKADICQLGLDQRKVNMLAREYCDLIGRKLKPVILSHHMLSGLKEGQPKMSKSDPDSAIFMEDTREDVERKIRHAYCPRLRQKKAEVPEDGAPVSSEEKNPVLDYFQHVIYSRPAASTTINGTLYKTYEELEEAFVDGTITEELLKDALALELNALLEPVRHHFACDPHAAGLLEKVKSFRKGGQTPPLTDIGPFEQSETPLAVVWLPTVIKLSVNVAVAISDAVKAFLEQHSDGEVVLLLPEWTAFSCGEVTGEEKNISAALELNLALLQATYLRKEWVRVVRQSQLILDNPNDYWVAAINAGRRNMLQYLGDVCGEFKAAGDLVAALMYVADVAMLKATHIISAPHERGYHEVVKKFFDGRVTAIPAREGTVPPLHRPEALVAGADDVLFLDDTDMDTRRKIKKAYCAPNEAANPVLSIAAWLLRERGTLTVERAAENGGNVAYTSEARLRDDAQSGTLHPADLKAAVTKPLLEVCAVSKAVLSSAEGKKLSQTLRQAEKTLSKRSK

[7] = biological target: T4, Tyrosyl-tRNA synthetase, putative (Trypanosoma cruzi (strain CL Brener)); experiment: Trypanosoma cruzi tyrosyl tRNA synthetase (TcYRS) SOP; format: functional; conditions: 30 µM
[8] = biological target: Chromo domain-containing protein 1 (Saccharomyces cerevisiae (strain ATCC 204508 / S288c) (Baker's yeast)) (UniProt P32657); experiment: ScCHD-1 Enzyme Inhibition Assay; format: functional; conditions: 30 µM; also: in the data most compounds retested in dose-response had high values
Chromo domain-containing protein 1 (Saccharomyces cerevisiae (strain ATCC 204508 / S288c) (Baker's yeast)), sequence (P32657 whole entry, the tested form may be a part): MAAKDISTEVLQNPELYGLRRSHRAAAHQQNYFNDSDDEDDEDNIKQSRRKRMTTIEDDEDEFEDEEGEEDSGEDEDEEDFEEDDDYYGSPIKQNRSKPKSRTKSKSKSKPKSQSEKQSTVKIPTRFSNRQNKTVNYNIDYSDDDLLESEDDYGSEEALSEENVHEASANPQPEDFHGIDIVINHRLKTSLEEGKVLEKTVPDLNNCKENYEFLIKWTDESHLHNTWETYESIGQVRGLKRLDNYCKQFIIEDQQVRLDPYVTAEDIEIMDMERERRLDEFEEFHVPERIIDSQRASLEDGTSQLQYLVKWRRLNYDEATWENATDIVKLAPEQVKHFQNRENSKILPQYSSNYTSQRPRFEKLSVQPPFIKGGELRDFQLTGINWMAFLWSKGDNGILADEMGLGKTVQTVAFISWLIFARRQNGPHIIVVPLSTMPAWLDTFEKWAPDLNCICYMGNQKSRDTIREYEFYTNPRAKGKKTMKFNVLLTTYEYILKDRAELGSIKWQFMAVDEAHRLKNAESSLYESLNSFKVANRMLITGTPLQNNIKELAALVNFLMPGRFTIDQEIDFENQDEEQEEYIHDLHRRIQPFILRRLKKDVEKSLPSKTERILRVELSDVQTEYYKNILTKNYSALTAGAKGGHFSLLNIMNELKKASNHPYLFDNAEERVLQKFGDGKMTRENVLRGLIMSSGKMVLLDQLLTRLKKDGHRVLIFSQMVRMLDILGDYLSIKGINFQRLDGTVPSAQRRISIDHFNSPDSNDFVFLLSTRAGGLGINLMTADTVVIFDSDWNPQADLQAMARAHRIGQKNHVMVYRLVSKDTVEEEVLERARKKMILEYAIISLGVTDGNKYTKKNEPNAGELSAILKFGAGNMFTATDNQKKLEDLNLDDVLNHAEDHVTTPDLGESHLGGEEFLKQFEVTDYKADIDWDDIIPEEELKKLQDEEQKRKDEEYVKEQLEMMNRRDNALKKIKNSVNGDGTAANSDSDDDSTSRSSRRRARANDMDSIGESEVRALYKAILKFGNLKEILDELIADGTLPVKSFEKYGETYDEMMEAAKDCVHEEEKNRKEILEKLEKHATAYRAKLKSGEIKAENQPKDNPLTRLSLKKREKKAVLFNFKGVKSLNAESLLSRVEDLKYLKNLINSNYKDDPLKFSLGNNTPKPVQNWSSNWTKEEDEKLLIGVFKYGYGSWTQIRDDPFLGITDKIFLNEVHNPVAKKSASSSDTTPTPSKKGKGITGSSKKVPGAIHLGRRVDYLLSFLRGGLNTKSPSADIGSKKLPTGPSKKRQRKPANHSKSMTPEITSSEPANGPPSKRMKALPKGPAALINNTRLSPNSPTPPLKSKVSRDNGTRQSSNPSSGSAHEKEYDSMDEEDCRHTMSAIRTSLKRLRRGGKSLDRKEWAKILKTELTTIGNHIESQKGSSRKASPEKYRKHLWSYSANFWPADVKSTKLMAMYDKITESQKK

Sialic acid-binding Ig-like lectin 9 (Homo sapiens), sequence (Q9Y336 whole entry): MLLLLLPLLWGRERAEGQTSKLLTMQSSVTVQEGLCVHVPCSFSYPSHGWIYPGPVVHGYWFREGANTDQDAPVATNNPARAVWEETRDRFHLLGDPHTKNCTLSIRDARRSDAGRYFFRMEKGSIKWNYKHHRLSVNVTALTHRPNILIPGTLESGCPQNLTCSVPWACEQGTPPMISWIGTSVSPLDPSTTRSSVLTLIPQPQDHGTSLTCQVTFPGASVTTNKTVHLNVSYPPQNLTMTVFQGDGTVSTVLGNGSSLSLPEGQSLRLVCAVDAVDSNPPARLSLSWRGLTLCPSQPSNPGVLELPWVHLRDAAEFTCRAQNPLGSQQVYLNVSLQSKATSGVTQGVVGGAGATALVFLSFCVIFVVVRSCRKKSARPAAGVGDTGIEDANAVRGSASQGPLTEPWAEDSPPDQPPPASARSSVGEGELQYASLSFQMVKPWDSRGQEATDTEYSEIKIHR
Protein translocase subunit SecA (Escherichia coli (strain K12)), sequence (P10408 whole entry): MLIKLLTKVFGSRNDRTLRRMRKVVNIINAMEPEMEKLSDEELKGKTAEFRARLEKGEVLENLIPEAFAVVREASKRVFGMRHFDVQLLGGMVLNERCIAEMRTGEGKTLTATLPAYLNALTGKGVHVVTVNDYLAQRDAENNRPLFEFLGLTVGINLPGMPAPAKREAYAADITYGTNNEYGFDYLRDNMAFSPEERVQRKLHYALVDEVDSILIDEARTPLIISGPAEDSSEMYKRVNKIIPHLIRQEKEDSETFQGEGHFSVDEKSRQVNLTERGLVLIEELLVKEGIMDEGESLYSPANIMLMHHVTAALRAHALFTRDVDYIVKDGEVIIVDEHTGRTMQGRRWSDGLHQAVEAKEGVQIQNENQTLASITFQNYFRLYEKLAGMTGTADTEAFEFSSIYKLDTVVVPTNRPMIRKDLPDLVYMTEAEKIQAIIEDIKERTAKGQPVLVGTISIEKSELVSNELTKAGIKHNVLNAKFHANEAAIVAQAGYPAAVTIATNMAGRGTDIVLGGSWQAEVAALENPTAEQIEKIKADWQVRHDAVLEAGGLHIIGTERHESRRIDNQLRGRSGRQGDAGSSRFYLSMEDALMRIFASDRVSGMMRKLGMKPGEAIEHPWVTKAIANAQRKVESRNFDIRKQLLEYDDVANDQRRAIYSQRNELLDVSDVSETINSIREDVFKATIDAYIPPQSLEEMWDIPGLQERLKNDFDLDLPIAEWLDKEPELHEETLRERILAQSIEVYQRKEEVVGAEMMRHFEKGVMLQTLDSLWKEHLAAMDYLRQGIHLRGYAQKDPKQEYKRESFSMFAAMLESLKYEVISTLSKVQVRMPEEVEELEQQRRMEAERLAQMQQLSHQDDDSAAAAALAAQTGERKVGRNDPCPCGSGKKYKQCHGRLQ

SMILES: Cc1ccoc1-c1nnc(CN2CCCC(Cn3cncn3)C2)o1 (stereo not given)
- Percent Effect [1]: -4.32%
- Percent Effect [2]: 0%
- Percent Effect [3]: 3.64%
- Percent Effect (Trypanosoma cruzi): 2.54%
- Percent Effect [4]: 7.38%
- Percent Effect [5]: -8.45%
- Percent Effect (Homo sapiens): 14.1%
- Percent Effect [6]: 3.35%
- Percent Effect [7]: 1.21%
- Percent Effect [8]: -1.2%

SMILES: Cc1nc(CN(C)C2CCN(Cc3ccc4ccccc4n3)C2)no1 (stereo not given)
- Percent Effect [1]: 0.184%
- Percent Effect [2]: -5.2%
- Percent Effect [3]: -6.12%
- Percent Effect (Trypanosoma cruzi): 7.28%
- Percent Effect [4]: -9.22%
- Percent Effect [5]: 20.4%
- Percent Effect (Homo sapiens): 10.1%
- Percent Effect [6]: 21.6%
- Percent Effect [7]: 30.6%
- Percent Effect [8]: -10.1%

SMILES: CC(Cn1cccn1)NC(=O)NCc1ccccn1 (stereo not given)
- Percent Effect [1]: -2.65%
- Percent Effect [2]: 8%
- Percent Effect [3]: -5.88%
- Percent Effect (Trypanosoma cruzi): -5.22%
- Percent Effect [4]: 1.33%
- Percent Effect [5]: 7.04%
- Percent Effect (Homo sapiens): 13.9%
- Percent Effect [6]: 1.58%
- Percent Effect [7]: 10.3%
- Percent Effect [8]: -11%

SMILES: c1ccc(-c2nc(CN3CCc4c(ncn4C4CC4)C3)cs2)cc1
- Percent Effect [1]: -0.517%
- Percent Effect [2]: 5.2%
- Percent Effect [3]: -12.1%
- Percent Effect (Trypanosoma cruzi): -0.933%
- Percent Effect [4]: -7.99%
- Percent Effect [5]: 16%
- Percent Effect (Homo sapiens): 28.5%
- Percent Effect [6]: 12.8%
- Percent Effect [7]: 18.8%
- Percent Effect [8]: -8.68%

SMILES: CCOc1ncccc1NC(=O)NC1CCCN(c2ncccn2)C1 (stereo not given)
- Percent Effect [1]: 0.363%
- Percent Effect [2]: 23.4%
- Percent Effect [3]: 1.83%
- Percent Effect (Trypanosoma cruzi): 4.66%
- Percent Effect [4]: -8.4%
- Percent Effect [5]: 13.3%
- Percent Effect (Homo sapiens): 8.06%
- Percent Effect [6]: 11.8%
- Percent Effect [7]: 30.6%
- Percent Effect [8]: -4.97%

SMILES: O=C1CC(c2ccco2)c2sc(C(=O)O)c(-c3ccccc3)c2N1 (stereo not given)
- Percent Effect [1]: -3.7%
- Percent Effect [2]: 18.9%
- Percent Effect [3]: 68.7%
- Percent Effect (Trypanosoma cruzi): 2.23%
- Percent Effect [4]: -3.85%
- Percent Effect [5]: 27.7%
- Percent Effect (Homo sapiens): -0.84%
- Percent Effect [6]: 7.98%
- Percent Effect [7]: 17.1%
- Percent Effect [8]: 44.8%

SMILES: CCc1ccc(O)c(C(=O)NC2CCN(C(=O)OC)CC2)c1
- Percent Effect [1]: 0.0182%
- Percent Effect [2]: 15.4%
- Percent Effect [3]: -8.93%
- Percent Effect (Trypanosoma cruzi): -4.79%
- Percent Effect [4]: 4.51%
- Percent Effect [5]: 5.89%
- Percent Effect (Homo sapiens): 36.6%
- Percent Effect [6]: 5.26%
- Percent Effect [7]: 13.2%
- Percent Effect [8]: -4.89%

SMILES: Cn1ncc(NCc2cc(F)cc(F)c2)c(Cl)c1=O
- Percent Effect [1]: -3.8%
- Percent Effect [2]: 13.3%
- Percent Effect [3]: -5.81%
- Percent Effect (Trypanosoma cruzi): -3.01%
- Percent Effect [4]: -10.6%
- Percent Effect [5]: 7.55%
- Percent Effect (Homo sapiens): 37.7%
- Percent Effect [6]: 4.74%
- Percent Effect [7]: 10.3%
- Percent Effect [8]: -11.4%
